# From PubChem BioAssay (NCATS)
# A number with no mark means an inactive call. Records with an inconclusive call do not appear. Calls of active or inactive are those of the source. Unless noted, calls come from the whole dose curve; as a rule, active = well fitted curve in either direction with a large enough effect (not every such curve was filed as active); inconclusive = small, poorly fitted or top-dose-only effect, or another doubt; inactive = flat fitted curve, though single readings scatter.
# Columns and labels:
# [1] = biological target: Lysosomal acid glucosylceramidase (Homo sapiens) (UniProt P04062); assay: Glucocerebrosidase-p2 (AID 348; in the data active = potency below about 10 µM; note: potency is the fitted concentration of half-maximal effect); conditions: purified GBA, blue fluorogenic substrate, 40 min
# Lysosomal acid glucosylceramidase (Homo sapiens), sequence (P04062 whole entry, looked up): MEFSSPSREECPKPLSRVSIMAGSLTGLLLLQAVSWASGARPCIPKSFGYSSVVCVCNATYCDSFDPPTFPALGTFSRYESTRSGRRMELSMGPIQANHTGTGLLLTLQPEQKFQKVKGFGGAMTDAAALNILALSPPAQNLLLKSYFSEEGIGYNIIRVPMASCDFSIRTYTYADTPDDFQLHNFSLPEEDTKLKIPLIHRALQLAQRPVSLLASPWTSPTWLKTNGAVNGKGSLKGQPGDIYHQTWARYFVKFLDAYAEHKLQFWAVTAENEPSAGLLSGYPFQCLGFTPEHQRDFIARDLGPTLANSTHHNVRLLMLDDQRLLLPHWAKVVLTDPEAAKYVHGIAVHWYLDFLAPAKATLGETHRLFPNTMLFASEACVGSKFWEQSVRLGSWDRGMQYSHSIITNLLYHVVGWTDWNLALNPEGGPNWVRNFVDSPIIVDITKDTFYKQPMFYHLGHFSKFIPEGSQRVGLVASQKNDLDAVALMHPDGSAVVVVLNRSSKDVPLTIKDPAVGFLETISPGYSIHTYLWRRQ
# Summary of the method: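 Compounds titrated from 0.6 nM upwards against 0.2 nM enzyme in pH 5.9 citric acid/KH2PO4, taurocholate, tween-20; blue fluorogenic substrate 80 uM, 40 min room temperature, stopped and read Ex 365/Em 440 for AC50.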
# [2] = AP1 Signaling Pathway (AID 357); conditions: ME-180 AP-1-bla reporter, EGF-induced, beta-lactamase ratio, 5 h; at 7.69 µM (top of the series) unless noted;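 note: ME-180 reporter cells stimulated with EGF at its EC50 level; % is set by controls: 0 for no effect and ±100 for the full control effect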
# Summary of the method: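 First, ME-180 AP-1-bla cells were cultured overnight at 37 °C in low-serum Opti-MEM. Next, titrated compounds with EC50 EGF were incubated 5 hours. Finally, CCF4 was added for 2.5 hours and the 460/530 nm ratio recorded.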
# [3] = NFAT Signaling Pathway (AID 444); conditions: Jurkat NFAT-bla M1, carbachol, beta-lactamase ratio, 5 h; at 7.69 µM (top of the series) unless noted;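 note: carbachol stimulus at about its EC50 of 1 µM final; % is set by controls: 0 for no effect and ±100 for the full control effect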
# Summary of the method: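 Jurkat cells carrying an NFAT-driven β-lactamase reporter and co-transfected muscarinic M1 receptor were treated with compound plus carbachol (1 uM final, an EC50 level) for 5 h at 37 °C. CCF4 loading followed for 1 h at RT; 460/530 nm ratio gave %activity.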
# [4] = Stat Signaling Pathway (AID 446); conditions: ME-180 (cervical carcinoma) SIE beta-lactamase reporter, IL-6 stimulated, 5 h; at 7.69 µM (top of the series) unless noted;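 note: ME-180 cervical cancer cells given 40 pM IL-6 alongside compound; SIE-controlled beta-lactamase reporter measured as 460/530 nm FRET emission ratio; % is set by controls: 0 for no effect and ±100 for the full control effect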
# Summary of the method: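 IL-6/STAT signaling read in ME-180 cells via an SIE beta-lactamase reporter. Stimulus was 40 pM IL-6 (its AC50) for 5 hrs, so both activation and inhibition register.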
# [5] = biological target: Glucocorticoid receptor (Homo sapiens) (UniProt P04150); assay: GR-GFP Redistribution (AID 450;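 active = compounds whose dose series gives a full or clear partial fitted curve of increased nuclear translocation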; note: potency is the fitted concentration of half-maximal effect); conditions: U2OS GR-GFP nuclear translocation, laser cytometry, 2 h
# Glucocorticoid receptor (Homo sapiens), sequence (P04150 whole entry, looked up, the tested form may be a part): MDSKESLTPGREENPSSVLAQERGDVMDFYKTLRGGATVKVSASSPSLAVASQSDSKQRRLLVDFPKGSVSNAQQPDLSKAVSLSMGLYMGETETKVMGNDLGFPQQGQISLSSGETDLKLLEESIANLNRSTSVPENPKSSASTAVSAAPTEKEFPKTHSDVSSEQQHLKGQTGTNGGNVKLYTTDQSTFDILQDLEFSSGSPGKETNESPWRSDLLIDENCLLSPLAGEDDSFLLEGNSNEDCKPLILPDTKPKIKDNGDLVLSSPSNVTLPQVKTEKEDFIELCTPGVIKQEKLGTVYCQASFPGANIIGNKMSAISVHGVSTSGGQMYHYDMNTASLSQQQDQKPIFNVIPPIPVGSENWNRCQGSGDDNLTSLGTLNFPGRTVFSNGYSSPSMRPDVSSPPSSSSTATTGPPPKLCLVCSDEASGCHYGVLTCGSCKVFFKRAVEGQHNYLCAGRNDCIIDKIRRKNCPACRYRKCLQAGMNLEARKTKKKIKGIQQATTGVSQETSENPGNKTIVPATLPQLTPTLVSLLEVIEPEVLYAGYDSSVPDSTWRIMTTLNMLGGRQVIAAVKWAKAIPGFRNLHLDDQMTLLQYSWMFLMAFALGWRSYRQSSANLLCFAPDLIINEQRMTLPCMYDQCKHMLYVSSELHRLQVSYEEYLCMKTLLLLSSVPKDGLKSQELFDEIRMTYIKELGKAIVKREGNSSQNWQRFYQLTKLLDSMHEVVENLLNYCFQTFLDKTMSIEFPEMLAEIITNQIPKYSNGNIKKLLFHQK
# [6] = biological target: Mitogen-activated protein kinase 10 (Mus musculus) (UniProt Q61831); assay: JNK3 AlphaScreen Assay (AID 530); conditions: JNK3 lysate, c-Jun phosphorylation; series mostly up to 57.1 µM;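 note: kinase came from lysate of stimulated human HepG2 cells; signal reports phosphorylation of biotinylated GST-cJun 1-79 at Ser73 with 10 µM ATP; % is set by controls: 0 for no effect and ±100 for the full control effect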
# Summary of the method: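 JNK3 came from HepG2 lysates pre-activated with IL-1beta and TNF-alpha and phosphorylated biotinylated GST-cJun (1-79) at 10 uM ATP, pH 7.6, room temperature. Compounds were titrated. AlphaScreen signal used anti-phospho-cJun (Ser73) antibody.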
# [7] = biological target: 3',5'-cyclic-AMP phosphodiesterase 4B (Homo sapiens) (UniProt Q07343); assay: qHTS Assay for Inhibitors of PDE-IV (AID 607; active = well fitted activation curve with a large enough effect in the main read-out, with a control signal flat, not every such curve was filed as active; note: % of control where 0% means no effect); conditions: HEK293 ACTOne CNG channel cells, membrane potential fluorescence; series mostly up to 22.9 µM
# 3',5'-cyclic-AMP phosphodiesterase 4B (Homo sapiens), sequence (Q07343 whole entry, looked up): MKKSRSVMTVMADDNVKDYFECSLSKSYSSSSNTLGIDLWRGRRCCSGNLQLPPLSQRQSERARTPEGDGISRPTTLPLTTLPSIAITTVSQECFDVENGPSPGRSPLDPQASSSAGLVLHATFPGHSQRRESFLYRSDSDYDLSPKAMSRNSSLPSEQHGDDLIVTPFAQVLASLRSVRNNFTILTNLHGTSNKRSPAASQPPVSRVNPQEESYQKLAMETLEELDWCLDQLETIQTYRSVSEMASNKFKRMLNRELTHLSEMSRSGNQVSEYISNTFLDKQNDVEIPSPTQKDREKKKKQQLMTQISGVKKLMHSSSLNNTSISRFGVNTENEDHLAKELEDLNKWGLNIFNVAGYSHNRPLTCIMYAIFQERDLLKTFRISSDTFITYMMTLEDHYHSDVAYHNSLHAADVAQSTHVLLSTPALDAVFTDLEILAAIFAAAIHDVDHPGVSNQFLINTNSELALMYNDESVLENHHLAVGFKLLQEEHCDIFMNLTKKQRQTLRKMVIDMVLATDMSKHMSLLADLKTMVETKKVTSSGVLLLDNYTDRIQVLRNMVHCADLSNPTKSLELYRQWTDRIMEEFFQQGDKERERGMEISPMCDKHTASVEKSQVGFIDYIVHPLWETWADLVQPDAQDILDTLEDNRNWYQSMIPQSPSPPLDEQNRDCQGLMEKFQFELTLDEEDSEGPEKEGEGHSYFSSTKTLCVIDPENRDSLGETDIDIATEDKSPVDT
# Summary of the method: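 Live HEK293 cells with a modified cyclic nucleotide-gated (CNG) channel report intracellular cAMP via membrane-potential dye fluorescence (ex 535/em 590 nm). Endogenous PDE-IV was targeted. Compounds were tested at up to 22.9 uM final; RO 20-1724 100 uM served as control.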
# [8] = biological target: Cytochrome P450 3A4 (Homo sapiens) (UniProt P08684); assay: qHTS Assay for Activators of Cytochrome P450 3A4 (AID 885; active = well fitted curve in the direction sought with a large enough effect; an effect the other way counts as inactive or inconclusive; note: nearly all actives have a fitted effect of over 65% in size); conditions: recombinant CYP3A4, Luciferin-PPXE luminescence, 60 min; series mostly up to 57.1 µM
# Cytochrome P450 3A4 (Homo sapiens), sequence (P08684 whole entry, looked up): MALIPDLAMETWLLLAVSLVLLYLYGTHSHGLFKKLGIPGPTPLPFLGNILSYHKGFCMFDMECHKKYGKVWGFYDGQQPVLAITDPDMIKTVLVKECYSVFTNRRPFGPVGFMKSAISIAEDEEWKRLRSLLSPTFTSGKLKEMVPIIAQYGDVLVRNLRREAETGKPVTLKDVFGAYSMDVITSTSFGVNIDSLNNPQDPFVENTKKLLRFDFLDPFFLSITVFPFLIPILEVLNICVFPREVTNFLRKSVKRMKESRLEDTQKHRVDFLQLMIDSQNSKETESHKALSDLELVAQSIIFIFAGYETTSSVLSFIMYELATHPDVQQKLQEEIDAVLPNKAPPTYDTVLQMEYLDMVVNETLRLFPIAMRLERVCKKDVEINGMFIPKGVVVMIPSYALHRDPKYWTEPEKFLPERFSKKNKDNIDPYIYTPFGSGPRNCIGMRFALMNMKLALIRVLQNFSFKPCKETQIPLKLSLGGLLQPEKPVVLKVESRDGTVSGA
# Summary of the method: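 Quantitative HTS format: compounds preincubated with 20nM human CYP3A4 and Luciferin-PPXE substrate at KM, reaction started by NADPH regeneration, stopped after 60 min, luciferase luminescence read 20 min later.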
# [9] = biological target: Cytochrome P450 2D6 (Homo sapiens) (UniProt P10635); assay: qHTS Assay for Inhibitors and Substrates of Cytochrome P450 2D6 (AID 891; active = well fitted curve in the direction sought with a large enough effect; an effect the other way counts as inactive or inconclusive; note: potency is the fitted concentration of half-maximal effect; nearly all actives have a fitted effect of over 60% in size); conditions: recombinant CYP2D6, luciferin-ME EGE luminescence; series mostly up to 11.4 µM
# Cytochrome P450 2D6 (Homo sapiens), sequence (P10635 whole entry, looked up): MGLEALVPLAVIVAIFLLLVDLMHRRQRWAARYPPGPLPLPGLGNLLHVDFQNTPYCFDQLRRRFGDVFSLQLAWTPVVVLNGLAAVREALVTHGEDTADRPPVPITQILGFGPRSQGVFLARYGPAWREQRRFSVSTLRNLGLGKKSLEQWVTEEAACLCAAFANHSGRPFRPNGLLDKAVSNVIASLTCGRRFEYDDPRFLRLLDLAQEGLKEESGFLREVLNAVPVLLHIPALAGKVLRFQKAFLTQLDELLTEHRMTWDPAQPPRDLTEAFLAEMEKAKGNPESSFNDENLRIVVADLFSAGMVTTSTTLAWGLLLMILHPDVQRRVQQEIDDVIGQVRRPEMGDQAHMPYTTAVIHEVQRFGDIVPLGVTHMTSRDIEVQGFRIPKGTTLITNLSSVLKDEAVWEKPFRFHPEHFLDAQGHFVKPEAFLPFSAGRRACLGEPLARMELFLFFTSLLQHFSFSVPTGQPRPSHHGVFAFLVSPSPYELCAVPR
# Summary of the method: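 Human CYP2D6 (5 nM) with 30 uM Luciferin-ME EGE (at Km) in 100 mM KPO4, compound preincubated 10 min, then NADPH regeneration system for 60 min at room temperature. Luciferin read by luminescence; normalized to 1.43 uM quinidine.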
# [10] = biological target: Glucocorticoid receptor (Homo sapiens) (UniProt P04150); assay: GR-EFC Redistribution (AID 451; calls by dose curve; note: potency is the fitted concentration of half-maximal effect); conditions: CHO-K1 GR-EFC translocation, beta-gal luminescence, 2 h
# Summary of the method: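 CHO-K1 cells stably expressing nuclear-localized β-gal enzyme acceptor and GR fused C-terminally to the enzyme donor fragment; ligand-driven nuclear translocation restores β-gal by complementation. Compounds titrated up to 46 uM final, 2 h at 37 °C; luminescence read.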
SMILES,Potency [1],"activity change, negative = inhibition [2] [%]","activity change, negative = inhibition [3]","activity, negative = inhibition [4] [%]",Potency [5] [µM],"activity change, negative = inhibition [6]",outcome [7],"activity change, positive = activation [8]",Potency [9],Potency [10] [µM]
CCNC(C)(C)[C@@H](SS)c1ccc(Br)cc1,> 11.4 µM,5.96,11.8%,-1.19,> 46,-0.59% [at 11.4 µM],inactive,-31.2% [at 11.4 µM],2 µM (active),
CSc1ccc2c(c1)c(CCN)c(C)n2Cc1ccccc1Cl,> 11.4 µM,16.6,17.6%,-2.31,,-5.61% [at 11.4 µM],inactive,,,> 9.22
COC(=O)[C@@H]1c2cc3c(c(O)c2[C@@H](O)C[C@]1(C)O)C(=O)c1c(O)cc2c(c1C3=O)O[C@H]1O[C@@]2(C)[C@@H](O)[C@H](N(C)C)[C@H]1O,> 11.4 µM,-3.96,6.8%,-3.22,> 46,,inactive,,,> 9.22
C[C@@]12CC[C@H]3[C@@H](CC[C@H]4C[C@@H](O)CC[C@]43C)[C@H]1CC[C@@H]2C(=O)C[C@H](O)C(F)(F)F,> 11.4 µM,5.97,5.84%,-6.11,> 46,-0.552% [at 11.4 µM],inactive,,,> 9.22
CCNCCC1(CC)C(=O)NC(=O)NC1=O,> 11.4 µM,0.916,11.4%,2.13,,3.87% [at 11.4 µM],inactive,,,
C[C@]12CC[C@@H]3[C@H](CCC4=CC(=O)CC[C@]43C)[C@]1(O)CC[C@@]2(O)C(=O)CO,> 11.4 µM,-0.316,5.17%,-1.84,,4.11% [at 11.4 µM],inactive,,,> 9.22
C[C@@]12CC[C@H]3[C@H](CCC4=CC(=O)CC[C@H]43)[C@H]1CC[C@H]2OC1(O)C(=O)c2ccccc2C1=O,> 11.4 µM,1.93,,-10.1,> 46,-3.36% [at 11.4 µM],inactive,,,> 9.22
CN(C)[C@@H]1C(=O)C(C(N)=O)=C(O)[C@]2(O)C(=O)C3=C(O)c4c(O)cccc4[C@](C)(O)[C@H]3C[C@@H]12,> 11.4 µM,-8.78,15.2%,-10.5,,,inactive,,,
CC(C)(C)c1cc(C#N)cc(Br)c1OP(=O)(Oc1c(Br)cc(C#N)cc1C(C)(C)C)c1ccccc1,> 11.4 µM,7.55,-6.35%,16.6,> 46,-1.35% [at 11.4 µM],inactive,,,> 9.22
ClCC[N+]12CC[N+](CCCl)(CC1)C2 (tested in a mixture with another compound),> 11.4 µM,1.69,-23.8%,3.41,,2.18% [at 11.4 µM],inactive,,,
Nc1c(C(=O)Nc2ccc([As](=O)(O)O)cc2)cnc2nnnn12,> 11.4 µM,2.63,25.5%,-0.343,> 46,0.733% [at 11.4 µM],inactive,,,> 9.22
C[C@]12CN(CC[N+](C)(C)C)C[C@]1(C)[C@@H]1CC[C@@H]2O1,6.39 µM (active),12.6,10.2%,-6.86,,-2.5% [at 11.4 µM],inactive,,,> 9.22
O=C(O)C(Oc1nc(=S)[nH]c(=S)[nH]1)(c1ccc(Cl)cc1)c1ccc(Cl)cc1,> 11.4 µM,17,0.65%,3.94,> 46,5.45% [at 11.4 µM],inactive,,,> 9.22
NC1(P(=O)(O)O)CCCCC1,> 11.4 µM,11.8,-8.61%,4.3,> 46,5.68% [at 11.4 µM],inactive,,,> 9.22
C[N+]1([O-])[C@H]2CC[C@H]1CC(OC(=O)[C@@H](CO)c1ccccc1)C2 (stereo not given in full),> 11.4 µM,-0.292,-79.7% (active),-0.881,> 46,,inactive,,,
Nc1nnnn1CCO,> 11.4 µM,7.2,8%,12,> 46,3.27% [at 11.4 µM],inactive,,,> 9.22
